Consider 13 molecules from PubChem BioAssay (Tox21).

Values without a mark were called inactive. Inconclusive results are not listed. Calls of active or inactive are those of the source. Unless noted, calls come from the whole dose curve; as a rule, active = well fitted curve in the direction sought with a large enough effect in the repeat runs; inconclusive = weak or mixed curves; inactive = no such curve, though single readings can be large; an effect the other way counts as inactive or inconclusive.

Experiment [1] in a line: qHTS assay to identify small molecule antagonists of the progesterone receptor (PR) signaling pathway - cell viability counter screen (AID 1346798). Note: nearly all actives have a fitted effect of over 50% in size. Note: potency is the fitted concentration of half-maximal effect. In outline:
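Same-well multiplex: after 16 hr at 37C with compound and R5020 stimulation, HEK293T cells carrying a UAS-bla reporter received LiveBLAzer substrate (2 hr RT), then CellTiter-Glo (30 min RT) for luminescent viability.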
For orientation: In qHTS, concentration-response curves come from the screen itself.

Experiment [2] in a line: qHTS assay to identify small molecule agonists of the TGF-beta/Smad signaling pathway - cell viability counter screen (AID 1346829). Note: nearly all actives have a fitted effect of over 45% in size. Note: potency is the fitted concentration of half-maximal effect. The procedure, abridged:
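Tox21 qHTS format: SBE-bla HEK 293T cells treated with DMSO-dissolved compounds for 5 hr; CellTiter-Glo luminescence after 30 min at room temperature.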

The nature of experiment [3]: qHTS assay to identify small molecule agonists of the TGF-beta/Smad signaling pathway (AID 1346859; active = well fitted activation curve with a large enough effect in the signal ratio in the repeat runs, not every such curve was filed as active; the % refers to the signal ratio; note: series mostly up to about 77 µM). The procedure, abridged: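 Smad-responsive beta-lactamase reporter cells (HEK 293T) received compounds from DMSO stocks after overnight attachment, were incubated 5 hr, then treated 2 hr with FRET substrate before dual-emission fluorescence measurement (405 nm excitation).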

Experiment [4] addresses Thyrotropin-releasing hormone receptor (Homo sapiens) (UniProt P34981). The experiment in a line: qHTS assay to identify small molecule antagonists of the thyrotropin-releasing hormone receptor (TRHR) signaling pathway (AID 1346877; active = well fitted inhibition curve with a large enough effect in the repeat runs, not every such curve was filed as active; note: series mostly up to about 51 µM). In outline: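 Intracellular calcium fluorescence, read kinetically every second over 3 min, reports TRH-evoked signalling in HEK293 cells carrying TRHR. Test compounds were added 5 min ahead of a 1 nM TRH challenge.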

For experiment [5] the target is unchanged. The experiment in a line: qHTS assay to identify small molecule agonists of the thyrotropin-releasing hormone receptor (TRHR) signaling pathway (AID 1346891; calls by dose curve;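 note: HEK293 cells expressing TRHR with calcium dye readout; series mostly up to about 58 µM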). The procedure, abridged:
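Agonist-mode calcium mobilisation screen: TRHR-transfected HEK293 cells cultured overnight (18 h), dye-loaded for 2 h at 37 °C, exposed to compounds, and monitored by fluorescence for 3 min.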

Experiment [6] is described as follows: Human pregnane X receptor (PXR) small molecule agonists, qHTS cell viability counter screen (AID 1346977). Note: nearly all actives have a fitted effect of over 50% in size. Note: potency is the fitted concentration of half-maximal effect. In outline: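 Measures live-cell protease fluorescence (CellTiter-Fluor) in PXR-Luc HepG2 cells treated 24hr with compounds at 37C. Cells had 5hr to attach before pin transfer of DMSO solutions.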
Experiment [7] can be described thus: Caspase-3/7 induction in HepG2 cells by small molecules, qHTS assay (AID 1346978). Note: nearly all actives have a fitted effect of over 15% in size. Note: potency is the fitted concentration of half-maximal effect. In outline:
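Caspase-3/7 induction was measured by Caspase-Glo 3/7 luminescence (30 min, room temperature) after a 17 hr compound exposure of wild-type HepG2 cells seeded at 2,000 per well and pre-incubated 5 hr.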

The nature of experiment [8]: Caspase-3/7 induction in CHO-K1 cells by small molecules, qHTS cell viability counter screen (AID 1346979). Note: nearly all actives have a fitted effect of over 35% in size. Note: potency is the fitted concentration of half-maximal effect. In outline:
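In the same wells as the caspase read, viability of compound-treated wild-type CHO-K1 cells was assessed using CellTiter-Fluor, added after 16hr at 37C and measured by fluorescence following 1hr further incubation.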

The target of experiment [9] is Nuclear receptor subfamily 1 group I member 2 (Homo sapiens) (UniProt O75469). The experiment in a line: Human pregnane X receptor (PXR) small molecule agonists, qHTS assay (AID 1346982). Note: nearly all actives have a fitted effect of over 35% in size. Note: potency is the fitted concentration of half-maximal effect. The procedure, abridged: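 Luciferase signal from ONE-Glo (30 min, room temperature) measured activation of hPXR-driven CYP3A4 reporter expression in PXR-Luc HepG2 cells treated with compounds for 24 hr at 37 C.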

Experiment [10] concerns the target Progesterone receptor (Homo sapiens) (UniProt P06401). The experiment in a line: qHTS assay to identify small molecule agonists of the progesterone receptor (PR) signaling pathway (AID 1346784; calls by dose curve; note: nearly all actives have a fitted effect of over 30% in size). In outline:
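Agonist mode, quantitative HTS format in a HEK 293T line expressing a UAS-controlled beta-lactamase reporter; 16 hr compound exposure at 37C in 2% charcoal-stripped FBS, then LiveBLAzer B/G FRET fluorescence.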

Experiment [11] can be described thus: qHTS assay to identify small molecule antagonists of the TGF-beta/Smad signaling pathway - cell viability counter screen (AID 1346824). Note: nearly all actives have a fitted effect of over 50% in size. The procedure, abridged: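 Cytotoxicity counter-screen run in the same wells as the beta-lactamase Smad reporter read: CellTiter-Glo luminescence after 30 min at room temperature. HEK 293T SBE-bla cells had 5 hr compound exposure at 37 C with TGF-beta1 (0.25 ng/mL stock).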

The nature of experiment [12]: Caspase-3/7 induction in HepG2 cells by small molecules, qHTS cell viability counter screen (AID 1346981). Note: nearly all actives have a fitted effect of over 30% in size. Note: potency is the fitted concentration of half-maximal effect. In outline: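 HepG2, WT, 2,000 cells/well; 5 hr pre-incubation 37 C/5% CO2; compound pin-transferred from DMSO; 16 hr exposure; CellTiter-Fluor, 1 hr; fluorescence read.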
Experiment [13] in a line: qHTS assay to identify small molecule agonists of the progesterone receptor (PR) signaling pathway - cell viability counter screen (AID 1346799; calls by dose curve; note: nearly all actives have a fitted effect of over 45% in size). In outline: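 Counter screen for cytotoxicity: compound-treated PR-UAS-bla HEK293T cells (16 hr, 37C, 5% CO2) were assayed with CellTiter-Glo, luminescence measured after 30 min at room temperature.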
The nature of experiment [14]: Caspase-3/7 induction in CHO-K1 cells by small molecules, qHTS assay (AID 1346980). Note: nearly all actives have a fitted effect of over 15% in size. The procedure, abridged: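 Luminescent Caspase-Glo 3/7 read (30min, room temperature) quantified apoptosis induction. Cells were wild-type CHO-K1, treated with compound for 17hr at 37 C and 5% CO2.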
The target in experiment [15] is Progesterone receptor (Homo sapiens) (UniProt P06401). The experiment in a line: qHTS assay to identify small molecule antagonists of the progesterone receptor (PR) signaling pathway (AID 1346795; active = well fitted inhibition curve with a large enough effect in the signal ratio in the repeat runs, not every such curve was filed as active; the % refers to the signal ratio; note: potency is the fitted concentration of half-maximal effect). In outline:
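HEK293T PR-UAS-bla reporter cells in charcoal-stripped serum (2%) received compound after a 6 hr settling period, followed by R5020 agonist at 1 nM final; 16 hr incubation preceded the FRET substrate step and fluorescence measurement.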

Experiment [16] deals with Nuclear receptor subfamily 1 group I member 2 (Homo sapiens) (UniProt O75469). The experiment in a line: Human pregnane X receptor (PXR) activation by small molecules, qHTS assay (AID 1346985). Note: nearly all actives have a fitted effect of over 40% in size. Note: potency is the fitted concentration of half-maximal effect. The procedure, abridged: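 DPX-2 cells (HepG2 co-transfected with a PXR response element and a CYP3A4-promoter luciferase construct) were seeded at 2,000 per well, rested 5 hr at 37C, then exposed to DMSO-dissolved compounds for 24 hr. Activation was read as luciferase luminescence.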

In experiment [17] the target is Cytochrome P450 2D6 (Homo sapiens) (UniProt P10635). The experiment in a line: Cytochrome P450 Family 2 Subfamily D Member 6 (CYP2D6) small molecule antagonists: luciferase reporter qHTS assay (AID 1671196). Note: nearly all actives have a fitted effect of over 50% in size. Note: potency is the fitted concentration of half-maximal effect. In outline:
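Read-out is luminescence from luciferin formed by CYP2D6 turnover of a proluciferin substrate, recorded as relative luminescence units. Reactions ran 1 h at room temperature after NADPH regeneration solution was added.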

Experiment [18] deals with Nuclear receptor subfamily 1 group I member 2 (Homo sapiens) (UniProt O75469). The experiment in a line: CYP3A4 induction through human pregnane X receptor (PXR) by small molecules, qHTS assay (AID 1346984). Note: nearly all actives have a fitted effect of over 40% in size. In outline: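 Luminescence readout: luciferase signal after One-Glo (30 min, room temperature), following 3 h at 37C with 3uM final Luciferin-IPA P450 substrate. Cells were DPX-2 (HepG2, PXR/CYP3A4-luc co-transfected) dosed for 24 h.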

Sequence of Progesterone receptor (Homo sapiens) (P06401 whole entry, looked up): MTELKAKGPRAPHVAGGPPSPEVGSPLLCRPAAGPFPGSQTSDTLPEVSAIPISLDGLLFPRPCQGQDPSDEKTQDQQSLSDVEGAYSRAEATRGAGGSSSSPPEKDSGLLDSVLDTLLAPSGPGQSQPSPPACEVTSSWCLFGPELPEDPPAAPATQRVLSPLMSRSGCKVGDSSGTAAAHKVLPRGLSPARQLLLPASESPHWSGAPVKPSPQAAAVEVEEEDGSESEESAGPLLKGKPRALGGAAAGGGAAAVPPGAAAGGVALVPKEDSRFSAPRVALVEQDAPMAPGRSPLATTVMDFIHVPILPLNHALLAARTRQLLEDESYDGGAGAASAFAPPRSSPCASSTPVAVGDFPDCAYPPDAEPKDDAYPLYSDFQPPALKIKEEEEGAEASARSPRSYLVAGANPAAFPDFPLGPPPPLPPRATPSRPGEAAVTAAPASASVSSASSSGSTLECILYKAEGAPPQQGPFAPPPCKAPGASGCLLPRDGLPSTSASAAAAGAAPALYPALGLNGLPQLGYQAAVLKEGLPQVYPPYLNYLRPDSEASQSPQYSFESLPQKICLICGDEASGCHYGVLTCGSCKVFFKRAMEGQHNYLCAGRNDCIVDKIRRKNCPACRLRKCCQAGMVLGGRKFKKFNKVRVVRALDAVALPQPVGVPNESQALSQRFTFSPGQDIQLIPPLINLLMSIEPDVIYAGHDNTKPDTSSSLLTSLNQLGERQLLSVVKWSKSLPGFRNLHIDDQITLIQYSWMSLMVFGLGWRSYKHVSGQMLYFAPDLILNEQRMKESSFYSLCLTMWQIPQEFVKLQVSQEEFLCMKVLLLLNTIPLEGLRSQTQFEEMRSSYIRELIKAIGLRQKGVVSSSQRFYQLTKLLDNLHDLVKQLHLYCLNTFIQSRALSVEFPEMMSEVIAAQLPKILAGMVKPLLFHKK
Sequence of Thyrotropin-releasing hormone receptor (Homo sapiens) (P34981 whole entry, looked up): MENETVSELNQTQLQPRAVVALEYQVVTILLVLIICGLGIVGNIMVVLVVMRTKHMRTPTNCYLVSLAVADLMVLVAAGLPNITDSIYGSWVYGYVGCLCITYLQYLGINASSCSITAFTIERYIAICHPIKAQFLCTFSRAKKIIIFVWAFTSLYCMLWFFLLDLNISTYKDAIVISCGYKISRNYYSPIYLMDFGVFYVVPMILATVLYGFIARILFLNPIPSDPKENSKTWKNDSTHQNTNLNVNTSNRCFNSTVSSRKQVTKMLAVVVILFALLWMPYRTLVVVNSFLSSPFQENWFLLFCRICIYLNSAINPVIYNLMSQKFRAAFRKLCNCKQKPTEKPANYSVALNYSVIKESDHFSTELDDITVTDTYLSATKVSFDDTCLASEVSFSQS
Sequence of Cytochrome P450 2D6 (Homo sapiens) (P10635 whole entry, looked up): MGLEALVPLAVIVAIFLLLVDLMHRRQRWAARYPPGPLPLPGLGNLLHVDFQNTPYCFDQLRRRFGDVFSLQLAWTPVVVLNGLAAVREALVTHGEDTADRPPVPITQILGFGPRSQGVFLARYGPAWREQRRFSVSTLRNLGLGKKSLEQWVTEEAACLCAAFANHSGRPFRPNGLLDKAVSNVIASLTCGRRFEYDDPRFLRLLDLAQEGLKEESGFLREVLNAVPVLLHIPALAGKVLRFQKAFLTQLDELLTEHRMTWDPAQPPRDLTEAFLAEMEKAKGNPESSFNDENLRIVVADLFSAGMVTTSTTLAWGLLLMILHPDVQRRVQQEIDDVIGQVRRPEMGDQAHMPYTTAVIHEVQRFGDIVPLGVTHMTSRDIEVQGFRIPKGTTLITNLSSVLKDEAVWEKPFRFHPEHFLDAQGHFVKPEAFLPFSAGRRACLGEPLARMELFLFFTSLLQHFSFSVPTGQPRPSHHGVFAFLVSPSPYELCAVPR
Sequence of Nuclear receptor subfamily 1 group I member 2 (Homo sapiens) (O75469 whole entry, looked up): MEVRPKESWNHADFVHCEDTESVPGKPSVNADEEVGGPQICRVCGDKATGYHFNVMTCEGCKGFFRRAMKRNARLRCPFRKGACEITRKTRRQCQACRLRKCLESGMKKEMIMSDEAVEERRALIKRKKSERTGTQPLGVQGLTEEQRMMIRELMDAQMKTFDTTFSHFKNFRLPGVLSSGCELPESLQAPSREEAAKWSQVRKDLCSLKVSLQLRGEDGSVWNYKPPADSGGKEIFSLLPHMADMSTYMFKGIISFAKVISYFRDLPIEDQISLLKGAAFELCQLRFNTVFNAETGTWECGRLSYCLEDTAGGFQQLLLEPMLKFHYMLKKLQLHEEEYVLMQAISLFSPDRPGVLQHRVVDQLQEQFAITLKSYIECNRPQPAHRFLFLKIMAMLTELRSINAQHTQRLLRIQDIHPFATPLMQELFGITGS

For `CN1C(=O)N(c2ccccc2Br)Cc2cnc(Nc3ccc4c(c3)OCC(CO)O4)nc21` (stereo not given), the Potency was 38.6 µM (active) in experiment [1]; 34.7 µM (active) in [2]; 30.6 µM (active) in [6]; 6.11 µM (active) in experiment [7]; 24.3 µM (active) in [8]; 0.0154 µM (active) in experiment [9]. The Potency result in experiment [3] and in experiment [5] was “inactive” throughout. The call in experiment [4] was inactive.

`CN1C[C@H](C(=O)N[C@]2(C)O[C@@]3(O)[C@@H]4CCCN4C(=O)[C@H](Cc4ccccc4)N3C2=O)C[C@@H]2c3cccc4[nH]cc(c34)C[C@H]21`: the Potency result in experiment [10], in experiment [11], in experiment [2] and in experiment [5] was “inactive” each time. In addition, in experiment [4], the call was inactive. Besides, the Potency in [6] was 21.1 µM (active); in [8], 26.6 µM (active); in [12] it was 26.6 µM (active); in [9], 10.6 µM (active).

Consider `CCCCCCCC/C=C\CCCCCCCCCCCC(=O)O`, for which the Potency result in experiment [10], in [1], in experiment [13], in [11], in experiment [2] and in experiment [3] was “inactive” in each case. In addition, the Potency entry in [6], in experiment [7], in [8], in [14], in [12] and in experiment [9] was “inactive” throughout.

`O=C(CCc1ccc(O)cc1)c1c(O)cc(O)cc1O`: the Potency entry in [10], in [11], in experiment [2], in experiment [5] and in [7] was “inactive” throughout. Moreover, the Potency in [15] was 31.3 µM (active). Further, the outcome in experiment [4] was inactive.

With `CCCCCCCC/C=C\CCCCCCCCO`, the Potency entry in experiment [10], in [1], in experiment [13], in experiment [11], in experiment [2] and in [3] was “inactive” each time. Besides, the Potency entry in [5], in [6], in [7], in experiment [8] and in experiment [14] was “inactive” each time. For the same molecule, the call in experiment [4] was inactive.

As for `CC[C@]1(O)C[C@H]2CN(CCc3c([nH]c4ccccc34)[C@@](C(=O)OC)(c3cc4c(cc3OC)N(C=O)[C@H]3[C@@](O)(C(=O)OC)[C@H](OC(C)=O)[C@]5(CC)C=CCN6CC[C@]43[C@@H]65)C2)C1`, the Potency entry in [10], in experiment [11], in experiment [2], in [3], in experiment [5] and in experiment [7] was “inactive” throughout. Also, the Potency result in [14] and in experiment [17] was “inactive” throughout. Besides, in experiment [4], the result was inactive. Moreover, the Potency in experiment [16] was 8.91 µM (active).

Turning to `C=COCC(C)C`, the Potency result in experiment [1], in experiment [13], in experiment [11], in [2], in [3] and in experiment [5] was “inactive” each time. The Potency result in experiment [6], in [7], in [8], in experiment [12] and in experiment [9] was “inactive” throughout. In experiment [4], the result was inactive.

In the case of `c1cc(N(CC2CO2)CC2CO2)ccc1Cc1ccc(N(CC2CO2)CC2CO2)cc1` (stereo not given), the Potency entry in experiment [11], in experiment [2], in experiment [5], in [7] and in [14] was “inactive” throughout. The molecule was called inactive in experiment [4]. In addition, the Potency is 54.5 µM (active) in experiment [6], 54.5 µM (active) in experiment [8], 61.1 µM (active) in experiment [12] and 27.3 µM (active) in experiment [9].

With `CCCCOc1ccc(OCCCN2CCOCC2)cc1`, the Potency result in experiment [1], in experiment [13], in [11], in experiment [2], in [3] and in experiment [7] was “inactive” each time. The Potency result in experiment [8], in [14], in [12], in experiment [18] and in [16] was “inactive” in each case. Further, the Potency in experiment [17] was 27.5 µM (active).

In the case of `COc1cc(C(=O)NC2CCN(C)CC2)ccc1Nc1ncc2c(n1)N(C1CCCC1)CC(F)(F)C(=O)N2C`, the Potency result in [10], in experiment [5] and in experiment [17] was “inactive” throughout. Besides, in experiment [4], the outcome was inactive. Also, the Potency in experiment [6] is 8.88 µM (active); in [7], 22.3 µM (active); in [8], 0.499 µM (active); in experiment [12], 15.8 µM (active).

Turning to `CCCCCCCCCI`, the Potency entry in [15], in [1], in experiment [13], in [11], in [2] and in experiment [3] was “inactive” throughout. Also, the Potency result in [5], in experiment [6], in experiment [7], in [8], in [14] and in experiment [12] was “inactive” in each case. For the same molecule, the Potency entry in [9] was “inactive”. For the same molecule, the call in [4] was inactive.

`O=C1c2ccccc2C(=O)N1CCc1noc(-c2ccc(CN3CCCCCC3)s2)n1`: the Potency result in [10], in experiment [1], in [13], in experiment [11], in experiment [2] and in [5] was “inactive” in each case. Moreover, in experiment [7], the Potency entry was “inactive”. Also, the outcome in [4] was inactive. Further, the values for the Potency in experiment [9] and in experiment [17] were 14.1 µM (active) and 8.19 µM (active), respectively.

Turning to `CC1(CN2CCC(n3c(=O)[nH]c4ccccc43)CC2)OCc2ccccc2-n2cccc21` (stereo not given), the Potency entry in [11], in [2], in experiment [3], in experiment [7], in experiment [14] and in experiment [18] was “inactive” throughout. Moreover, the Potency in experiment [6] was 29.8 µM (active); in experiment [9], 29.8 µM (active); in experiment [16] it was 4.47 µM (active); in experiment [17], 2.45 µM (active).
